Cycloheximide cs: counter-screen hit for Shiga toxin inhibitors, cycloheximide | cell reporter, cycloheximide protein synthesis inhibition counterscreen | max response, % | AID 2314 | actives 12% (n = 300,000); in the data active = max response mostly above about 13%, no sharp cut-off; inactive = mostly below about 14%; note: read at 38.3 µM for the half of the compounds with a filed dose; 0% is about no effect
Pf growth 48h: inhibits P. falciparum growth in the first generation, 48 h; P. falciparum luciferase growth in erythrocytes, 48 h; Potency, µM (highest dose often 28.7 µM), for the others: at the highest dose activity change, negative = inhibition, usual class: inhibitors; actives 5.9% (n = 310,000); AID 504832; note: potency is the fitted concentration of half-maximal effect; % is set by controls: 0 for no effect and ±100 for the full control effect
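Luciferase-expressing P. falciparum in infected erythrocytes (2% hematocrit, 0.1% parasitemia final) in RPMI 1640/0.5% Albumax were exposed to compound for 48 hours at 37 C, 5% CO2; growth read as luminescence.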
Shiga toxin inh: blocks Shiga toxin action in Vero cells. inhibition, % at 38.7 µM. Vero cells, Shiga toxin protein synthesis inhibition reporter. actives 9.2% (n = 290,000); in the data active = inhibition mostly above about 28%, no sharp cut-off; inactive = mostly below about 43%; note: 0% is about no effect
HCV inh: HCV inhibition | Potency, µM (highest dose often 41.8 µM), for inactives: at the highest dose activity change, negative = inhibition, actives largely listed as inhibitors | actives 3.4% (n = 340,000) | Huh7.5.1 HCVcc-Cre infection, luciferase reporter, 44 h | AID 651820; note: potency is the fitted concentration of half-maximal effect; % is set by controls: 0 for no effect and ±100 for the full control effect
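Compounds are dispensed onto cells plated 4 h earlier at 1,000 per well, with HCVcc-Cre virus (about 0.5 moi) added next. Following 44 h of culture, luminescent signal is measured for 15 sec after 15 min with substrate at room temperature.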
Pf growth 96h: inhibits malaria parasite growth, 96 h; P. falciparum luciferase reporter growth, 96 h; actives 6.9% (n = 320,000); Potency, µM (titrated, usually from 28.7 µM), for inactives: at the highest dose activity change, negative = inhibition, most hits filed as inhibitors; AID 504834; note: potency is the fitted concentration of half-maximal effect; % is set by controls: 0 for no effect and ±100 for the full control effect
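Cell-based qHTS: luciferase-tagged P. falciparum in erythrocytes (2% hematocrit, 0.05% parasitemia final) incubated with compounds for 96 hours, 37 C, 5% CO2; luciferase detection reagent then added and luminescence measured.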
HCMV inh: inhibitors of human cytomegalovirus | AID 1259415 | HFF cells, HCMV-luciferase reporter, 72 h; active compounds read low | activity change, negative = inhibition, % at 57.5 µM | actives 4.5% (n = 410,000); in the data active = activity change below about -60%; inconclusive = no clear call, values can overlap the other calls; inactive = above about -39%; note: % is set by controls: 0 for no effect and ±100 for the full control effect
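Human foreskin fibroblasts infected with luciferase-reporter HCMV at MOI 1 PFU/cell, compounds at two doses. Luciferase measured 72 h post infection; normalized to buffer-only basal and Salinomycin (10uM) controls.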
The depositor's hits bear a star; i = inactive; u = inconclusive; x = no result shown; [ ] = remark or other dose. Hits are enriched below; roughly 21% of the tested compounds scored in any of these assays. Unless noted, calls come from the whole dose curve; as a rule, active = well fitted inhibition curve with a large enough effect; inconclusive = small, poorly fitted or top-dose-only effect, or another doubt; inactive = no such curve, though single readings can be large or run the other way.

SMILES	Cycloheximide cs	Pf growth 48h	Shiga toxin inh	HCV inh	Pf growth 96h	HCMV inh
COC(=O)Nc1nncs1	1	3%	-2	17%	13%	7
CCCC(=O)C1=C(c2ccc(C)cc2)N(C(=O)CCC)n2cnnc2S1	x	x	x	x	x	-95*
CCCC(=O)Nc1ccc(S(=O)(=O)N2CCc3ccccc32)cc1	x	x	x	x	x	-8
Brc1ccc2[nH]cc(/C=N/N3CCCCC3)c2c1	1	14%	2	u	8%	-84*
COc1cc(OC)c(NC(=O)C2CC(=O)N(c3ccc4c(c3)OCCO4)C2)cc1Cl (stereo not drawn)	x	-5%	x	u	1%	-29
CCOC(=O)c1ccc(N2CCN(c3cccc(Cl)c3)CC2)c(NC(=O)Nc2ccc(OC)cc2OC)c1	x	x	x	x	x	42
O=C1N/C(=C\c2nc3ccccc3s2)c2ccccc21	62*	110%	76*	x	i	x
COc1ccc2oc(=O)cc(CN(C)Cc3ccccc3)c2c1	-4	u	-5	7.9µM*	u	u
Cc1ccc(NC2CCCN(C(=O)CCC3=NNC(=O)CC3)C2)cc1C (stereo not drawn)	1	8%	-11	x	8.3µM*	-10
Cc1ccc(NC(=O)c2ccc3nccnc3c2)c(C)c1	23*	69%	31*	-24%	-24%	-68*
Cc1ccc(CNC(=O)c2cc(-c3ccc(C)cc3)nc3n[nH]c(-c4cccc([N+](=O)[O-])c4)c23)cc1	x	x	x	x	x	0
COc1cc(/C(C)=C/c2ccccc2)c2c(c1)oc1ccccc12	1	-9%	-4	x	u	x
CC(=O)c1cn(Cc2ccccc2C#N)c2ccccc12	6	-8%	24	2.5µM*	u	-65*
CCOC(=O)c1c(-c2ccccc2)cn2ccccc12	10	6%	43	u	-34%	-34
Cn1cccc1CC(=O)N/N=C/c1ccco1	-1	-8%	-4	22%	u	23
CCC(C)C(NC(=O)CCCNC(=O)CCC(=O)OC1O[C@H]2OC3(C)CC[C@H]4[C@H](C)CCC(C1C)C24OO3)C(=O)O (stereo partly drawn)	10	0%	3	x	u	-19
Cc1cccc(Nc2ncnc3nc[nH]c23)c1C	6	15%	30	1%	3%	12
Cc1ccc(C)c(N2CCN(C(=O)c3ccc(N4CCOCC4)c([N+](=O)[O-])c3)CC2)c1	-7	u	16	u	3%	1
Cc1ccc(C(=O)/C=C\NCc2ccccc2)cc1	75*	21%	86*	-15%	43%	9
CC1(C)CC(=O)C=C(NCCc2ccccc2)C1	6	0%	19	10%	12%	10
CC(=O)c1cc(C)ccc1OC(=O)c1ccco1	-4	3%	10	17%	-4%	-30
CSc1nc2c(sc3ccccc32)c(=O)n1Cc1ccc(C)cc1	x	x	x	x	x	17
OCCN1CC(O)C(O)C(O)C1CO (stereo not drawn)	x	-3%	x	x	1%	x
CC(=O)c1ccc(NC(=S)NCCc2cccc(Cl)c2)cc1	27*	u	78*	-9%	17%	56
Cc1ccc(C2C=C(c3ccc(Cl)cc3)Nc3nc(NC(=O)c4ccco4)nn32)cc1 (stereo not drawn)	x	x	x	x	x	-62*
Cc1ccc(Cl)cc1NC(=O)Cn1c(=O)oc2cc(S(=O)(=O)N3CCCCCC3)ccc21	x	x	x	x	x	0
Cc1ccc(-c2nnc(SCC(=O)Nc3ccccc3N3CCOCC3)o2)cc1	24	u	39	1%	340%	106
CC(=O)C1=C(c2ccccc2)N(C(C)=O)n2c(C)nnc2S1	10	2.3µM*	29	u	-20%	u

Screens: PubChem, National Center for Advancing Translational Sciences (NCATS)
